Records with an inconclusive call do not appear. Values without a mark were called inactive. Calls of active or inactive are those of the source. Calls follow the shape of the dose curve; as a rule, active = well fitted cell-killing curve with a large enough effect in the repeat runs (not every such curve was filed as active); inconclusive = weak or mixed curves, or effect the other way; inactive = no such curve, though single readings can be large or run the other way.
Experiment: qHTS assay to identify small molecule antagonists of the estrogen related receptor signaling pathway with the pleiotropic PPARgamma coactivator (PGC) from Tox21 10K library - cell viability counter screen (AID 1224840); also: nearly all actives have a fitted effect of over 40% in size
Details: PGC/ERR reporter cells viability, CellTiter-Fluor, 17.5 h; series mostly up to 92.4 µM; viability change, negative = cytotoxic: at the top concentration
Summary of the method: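 Seeded PGC/ERR cells (2,000/well, 6 h, 37 C/5% CO2) get compound by pin tool; 17.5 h incubation at 37 C; CellTiter-Fluor added, 30 min, fluorescence measured.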
% is scaled to controls: 0 for no effect and ±100 for the full control effect; potency is read from the fitted curve at half-maximal effect.

SMILES | viability change, negative = cytotoxic | Potency
Oc1cccc(Nc2ccccc2)c1 | -9.76% | 
Cc1cc2c(OCC(CNC(C)(C)C)OC(=O)c3ccccc3)cccc2[nH]1 (stereo unspecified) | -1.36% [at 42.5 µM] | 
CCC1(CO)COCOC1 | -2.99% | 
CC(C)(C)C(=O)C(=O)O | 11.1% | 
CCCCOc1ccc(OCCCN2CCOCC2)cc1 | -6.31% [at 42.5 µM] | 
O=[N+]([O-])c1cc(C2CCCCC2)c(O)c([N+](=O)[O-])c1 |  | 12.2 µM (active)
CN1CCCC(n2nc(Cc3ccc(Cl)cc3)c3ccccc3c2=O)CC1 (stereo unspecified) | -29.3% [at 42.5 µM] | 
C(=C\c1ccccc1)/c1ccccc1 | 1.75% | 
Clc1cc(Cl)nc(Cl)n1 | -2.32% | 
O=C1NCCN1CCO | -5.33% | 
CCCCCCCCOc1ccc(C(=O)O)cc1 | -4.21% | 
Oc1c(I)cc(I)c2cccnc12 | -9.32% [at 42.5 µM] | 
CCOC(=O)c1ccc(I)cc1 | -0.22% | 
Cc1cc(O)ccc1O |  | 61.8 µM (active)
CCOC(=O)/C=C/C(=O)OCC | -2.09% | 
CCCCCCCC/C=C\CCCCCCCCO | 2.11% | 
O=C1Cc2cc(Cl)ccc2N1 | -5.05% [at 42.5 µM] | 
CC(C)COCC(CN(Cc1ccccc1)c1ccccc1)N1CCCC1 (stereo unspecified) |  | 29.8 µM (active)

SMILES | viability change, negative = cytotoxic | Potency
C=CC(=O)[O-].C=CC(=O)[O-].[Zn+2] | 7.29% | 
C=C1CCC2CC1C2(C)C (stereo unspecified) | 0.537% | 
O=C(O)c1cccc(-c2noc(-c3ccccc3F)n2)c1 | 7.44% [at 42.5 µM] | 
CC(=O)OCCN(CCOC(C)=O)c1ccc(N=Nc2ccc([N+](=O)[O-])cc2C#N)cc1 |  | 48.6 µM (active)
O=c1[nH]c2ccc(Cl)cc2o1 | 0.773% | 
CCc1ccccc1 | 1.03% | 
CCC(C)COC(C)=O (stereo unspecified) | 6.71% | 
C=C(C)[C@@H]1CCC2=CCC[C@@H](C)[C@]2(C)C1 | -0.437% | 
O=C(Cn1ccnc1[N+](=O)[O-])NCCO | 6.96% [at 42.5 µM] | 
C[C@@H]1CN(CCCn2c3ccccc3c3ccccc32)C[C@H](C)N1 |  | 26.6 µM (active)
C[C@]1(Cn2ccnn2)[C@H](C(=O)O)N2C(=O)C[C@H]2S1(=O)=O | -0.482% [at 42.5 µM] | 
O=C(/C=C/c1ccccc1)OCCc1ccccc1 | 1.07% | 
CCCCN1CCCC1C(=O)Nc1c(C)cc(C)cc1C (stereo unspecified) | 0.301% [at 42.5 µM] | 
Cc1ccc(C(C)(C)O)cc1 | 9.79% | 
CCCCN(CCCC)C(C(N)=O)c1ccc(OC)cc1 (stereo unspecified) | -2.32% [at 42.5 µM] | 
CCCCN(CCN(CCCC)C(=O)N1CCOCC1)C(=O)N1CCOCC1 | -0.956% [at 42.5 µM] | 
CC1CC(OC(=O)C(O)c2ccccc2)CC(C)(C)N1C (stereo unspecified) | 3.31% [at 42.5 µM] | 
CCCCCC[C@@H](O)C/C=C\CCCCCCCC(=O)OCC(O)CO (stereo partly specified) | -7.26% | 

— PubChem BioAssay (Tox21)
